Measured values taken from PubChem BioAssay.
Active and inactive are the calls of the source. Unless noted, how the calls were made is not given here.

Key:
[1] = anti-His antibody binders, primary screen, artefact control for SMM control protein annotation, biochemical, small-molecule microarray, 635 nm fluorescence (AID 1128); details: anti-His Alexa647 antibody binding, higher = more signal;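 further: score merges feature fluorescence with signal-to-noise for each printed compound spot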
[2] = system: Human papillomavirus type 1a E7 protein (residues 1-88); assay: HPV1a E7 small-molecule binders, primary screen, biochemical, small-molecule microarray, residues 1-88, 635 nm (AID 1129); details: small-molecule microarray binding, fluorescence 635 nm; higher = more signal
[3] = biological target: Focal adhesion kinase 1 (Homo sapiens) (UniProt Q05397); assay: small-molecule microarray binders of FAK, primary screen, biochemical, 635/667 nm fluorescence, BSA, DTT (AID 1130); details: PTK2 binding, 635 nm fluorescence, higher = more signal;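 further: composite of spot emission at 667 nm and signal to noise over triplicate slides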
Sequence of Focal adhesion kinase 1 (Homo sapiens) (Q05397 whole entry, looked up): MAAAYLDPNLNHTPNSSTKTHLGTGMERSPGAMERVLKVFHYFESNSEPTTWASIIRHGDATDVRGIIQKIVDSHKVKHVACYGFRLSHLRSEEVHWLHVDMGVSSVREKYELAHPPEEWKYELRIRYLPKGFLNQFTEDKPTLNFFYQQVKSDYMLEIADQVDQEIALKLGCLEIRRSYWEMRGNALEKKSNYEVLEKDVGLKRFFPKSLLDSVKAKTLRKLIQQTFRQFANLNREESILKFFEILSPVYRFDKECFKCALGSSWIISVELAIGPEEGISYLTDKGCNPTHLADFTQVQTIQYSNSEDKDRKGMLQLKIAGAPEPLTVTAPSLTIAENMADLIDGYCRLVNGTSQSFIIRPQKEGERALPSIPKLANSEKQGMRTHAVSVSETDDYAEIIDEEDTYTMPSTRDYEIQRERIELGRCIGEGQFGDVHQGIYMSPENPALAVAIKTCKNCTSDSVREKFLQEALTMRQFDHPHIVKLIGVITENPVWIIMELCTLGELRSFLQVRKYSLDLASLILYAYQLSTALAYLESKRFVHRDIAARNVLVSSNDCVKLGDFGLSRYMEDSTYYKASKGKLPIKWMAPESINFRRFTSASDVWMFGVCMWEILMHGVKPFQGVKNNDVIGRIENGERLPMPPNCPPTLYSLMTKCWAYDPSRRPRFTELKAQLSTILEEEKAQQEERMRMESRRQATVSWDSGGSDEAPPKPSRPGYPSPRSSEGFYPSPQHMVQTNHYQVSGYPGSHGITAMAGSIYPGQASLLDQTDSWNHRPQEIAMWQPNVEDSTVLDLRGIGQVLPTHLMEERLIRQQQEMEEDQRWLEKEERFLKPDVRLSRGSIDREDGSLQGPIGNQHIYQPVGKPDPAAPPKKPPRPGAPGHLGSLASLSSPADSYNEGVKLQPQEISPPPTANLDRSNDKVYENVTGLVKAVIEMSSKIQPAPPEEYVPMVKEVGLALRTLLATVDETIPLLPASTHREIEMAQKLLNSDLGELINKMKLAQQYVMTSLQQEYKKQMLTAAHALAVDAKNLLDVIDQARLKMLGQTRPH

[4] = system: Fibrinogen (Alexa647-labelled); assay: fibrinogen binders on compound microarrays, profiling panel, artefact control for SMM control-protein annotation, biochemical, small-molecule microarray, 635/667 nm fluorescence (AID 1131); details: fibrinogen-A647 binding fluorescence, higher = more signal;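 further: z-score merges 667 nm fluorescence with per-spot signal-to-noise over triplicate slides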
[5] = biological target: Follistatin (Homo sapiens) (UniProt P19883); assay: follistatin binders on small-molecule microarrays, primary screen, biochemical, small-molecule microarray, 635/667 nm fluorescence (AID 1132); details: FST binding, 635 nm fluorescence, higher = more signal
Sequence of Follistatin (Homo sapiens) (P19883 whole entry, looked up): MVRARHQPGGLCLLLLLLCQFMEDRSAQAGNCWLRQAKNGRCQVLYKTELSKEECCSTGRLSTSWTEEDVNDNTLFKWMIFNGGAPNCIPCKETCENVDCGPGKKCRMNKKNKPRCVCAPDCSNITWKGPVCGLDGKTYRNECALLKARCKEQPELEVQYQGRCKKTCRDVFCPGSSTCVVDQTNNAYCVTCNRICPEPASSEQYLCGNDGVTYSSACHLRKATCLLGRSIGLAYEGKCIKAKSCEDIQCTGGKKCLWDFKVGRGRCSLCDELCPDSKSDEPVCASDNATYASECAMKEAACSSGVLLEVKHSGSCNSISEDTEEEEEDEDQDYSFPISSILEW

[6] = biological target: Fibroblast growth factor 2 (Homo sapiens) (UniProt P09038); assay: FGF2 binders on small-molecule microarrays, primary screen, biochemical, small-molecule microarray, 635/667 nm fluorescence (AID 1133); details: small-molecule microarray binding, FGF2, fluorescence 635/667; higher = more signal
Sequence of Fibroblast growth factor 2 (Homo sapiens) (P09038 whole entry, looked up): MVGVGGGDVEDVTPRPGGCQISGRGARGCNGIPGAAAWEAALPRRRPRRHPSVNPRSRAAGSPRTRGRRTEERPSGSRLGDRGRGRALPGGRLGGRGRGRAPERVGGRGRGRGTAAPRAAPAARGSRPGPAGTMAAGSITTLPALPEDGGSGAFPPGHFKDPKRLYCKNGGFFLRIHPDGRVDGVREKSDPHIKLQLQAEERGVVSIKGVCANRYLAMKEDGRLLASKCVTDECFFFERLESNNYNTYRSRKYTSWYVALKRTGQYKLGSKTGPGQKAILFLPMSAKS

[7] = mitochondrial membrane potential change in A549 cells, profiling panel, cell-based, JC-1 fluorescence, basal, 24 h, 100 nL (AID 1138); details: higher = more signal;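 further: A549 lung adenocarcinoma cells under basal conditions with no added stimulus; test concentration not given here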
Lefty1 = Lefty1 binders on small-molecule microarrays, primary screen, biochemical, small-molecule microarray, 635/667 nm fluorescence (AID 1139); details: small-molecule microarray binding, fluorescence 635/667; higher = more signal
[8] = system: wheat germ agglutinin (Triticum aestivum), Alexa647-labelled; assay: wheat germ agglutinin binders on compound microarrays, profiling panel, artefact control for SMM control-protein annotation, biochemical, small-molecule microarray, 635/667 nm fluorescence (AID 1140); details: WGA-A647 binding, 635 nm fluorescence, higher = more signal;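 further: score merges 667 nm feature emission with signal to noise over triplicate slides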
[9] = biological target: Luciferin 4-monooxygenase (Photinus pyralis) (UniProt P08659); assay: firefly luciferase enzyme inhibitors, primary screen, biochemical, luminescence, purified enzyme, 2006 set (AID 1141); details: SteadyGlo luminescence, 30 min, higher = more signal, called active from +8 up or from −8 down;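 further: cell-free assay with purified firefly luciferase at 100 ng per well in PBS; test concentration not given here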
Sequence of Luciferin 4-monooxygenase (Photinus pyralis) (P08659 whole entry, looked up): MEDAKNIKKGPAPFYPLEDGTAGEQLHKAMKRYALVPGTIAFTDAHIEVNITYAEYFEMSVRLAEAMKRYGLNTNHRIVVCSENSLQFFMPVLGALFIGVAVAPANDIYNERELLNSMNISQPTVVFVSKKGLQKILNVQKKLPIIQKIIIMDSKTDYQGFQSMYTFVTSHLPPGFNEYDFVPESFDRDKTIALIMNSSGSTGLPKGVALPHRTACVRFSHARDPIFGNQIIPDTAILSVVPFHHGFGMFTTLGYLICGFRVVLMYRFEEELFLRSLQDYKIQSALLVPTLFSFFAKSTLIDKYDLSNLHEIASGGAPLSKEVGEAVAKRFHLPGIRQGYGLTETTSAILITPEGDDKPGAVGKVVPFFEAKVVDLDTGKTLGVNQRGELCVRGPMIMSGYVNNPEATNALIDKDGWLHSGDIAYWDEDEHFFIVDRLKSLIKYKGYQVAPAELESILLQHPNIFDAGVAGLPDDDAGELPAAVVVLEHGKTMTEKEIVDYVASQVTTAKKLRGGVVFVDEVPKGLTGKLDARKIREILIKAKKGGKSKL

[10] = system: Wnt5a (protein binding on small-molecule microarray); assay: Wnt5a binders on small-molecule microarray, primary screen, biophysical, 635/667 nm fluorescence (AID 1142); details: 635 nm fluorescence, higher = more signal;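 further: fluorescence read at 667 nm with signal to noise per printed feature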
[11] = cell viability in Huh7 cells, primary screen, cytotoxicity control for HCV replication inhibitor project, CellTiter-Glo luminescence, basal, 48 h (AID 1143); details: Huh7 HCV replicon, higher = more signal, called active from +8 up or from −8 down;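 further: Huh7 hepatoma cells carrying a hepatitis C replication reporter with no stimulus; test concentration not given here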
[12] = P. aeruginosa biofilm formation inhibitors, primary screen, PAO1 strain, BacTiter-Glo luminescence, LB-PBS (AID 1144); details: 12 h, higher = more signal
[13] = CREB reporter modulators without forskolin, primary screen, cell-based, PC12, CRE-LacZ reporter, unstimulated (AID 1145); details: no forskolin, luminescence, 4.5 h, higher = more signal, called active from +8 up or from −8 down
[14] = CREB reporter modulators under forskolin, primary screen, cell-based, PC12, CRE-LacZ reporter, forskolin-stimulated (AID 1146); details: luminescence, 4.5 h, higher = more signal, called active from +8 up or from −8 down;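 further: PC12 cells with 6xCRE LacZ reporter stimulated by forskolin 10 µM; beta-galactosidase reporter signal reflecting CREB driven transcription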
[15] = biological target: Streptavidin (Streptomyces avidinii) (UniProt P22629); assay: streptavidin binders on small-molecule microarray, primary screen, artefact control for SMM compound annotation, biophysical, 635/667 nm fluorescence (AID 1147); details: streptavidin binding, higher = more signal;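 further: signal reflects streptavidin binding to arrayed compounds as a control protein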
Sequence of Streptavidin (Streptomyces avidinii) (P22629 whole entry, looked up): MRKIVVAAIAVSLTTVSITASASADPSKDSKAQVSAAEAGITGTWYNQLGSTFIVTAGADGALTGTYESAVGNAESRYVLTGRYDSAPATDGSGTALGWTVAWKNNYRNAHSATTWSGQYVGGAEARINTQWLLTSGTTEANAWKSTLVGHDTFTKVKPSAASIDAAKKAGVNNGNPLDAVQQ

[16] = small-molecule binders of probe aInhba, primary screen, biochemical, small-molecule microarray, 635/667 nm fluorescence (AID 1148); details: higher = more signal;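 further: score merges 667nm spot fluorescence with signal-to-noise for antibody binding to printed compounds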
Torsin-1A (Homo sapiens) [17] = biological target: Torsin-1A (Homo sapiens) (UniProt O14656); assay: torsin A binders from cell lysate, primary screen, small-molecule microarray, wild-type, 635/667 nm (AID 1149); details: COS7 hTOR1A-WT lysate, 635 nm fluorescence, higher = more signal
Sequence of Torsin-1A (Homo sapiens) (O14656 whole entry, looked up): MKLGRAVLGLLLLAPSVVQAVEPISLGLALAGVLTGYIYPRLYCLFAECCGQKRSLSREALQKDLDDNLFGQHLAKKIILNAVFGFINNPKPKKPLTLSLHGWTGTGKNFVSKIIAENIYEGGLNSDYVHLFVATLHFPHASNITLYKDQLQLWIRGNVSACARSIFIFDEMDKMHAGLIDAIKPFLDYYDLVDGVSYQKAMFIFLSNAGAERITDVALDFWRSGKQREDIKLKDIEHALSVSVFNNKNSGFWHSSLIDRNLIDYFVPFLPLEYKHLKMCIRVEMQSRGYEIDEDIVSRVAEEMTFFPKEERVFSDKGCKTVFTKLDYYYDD

Torsin-1A (Homo sapiens) [18] = biological target: Torsin-1A (Homo sapiens) (UniProt O14656); assay: small-molecule binders of mutant TOR1A in lysate, primary screen, cell lysate, small-molecule microarray, COS7 lysate, 635/667 nm fluorescence (AID 1150); details: COS7 hTOR1A mutant lysate, 635 nm fluorescence, higher = more signal;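 further: score pools 667 nm emission and signal to noise measuring lysate protein binding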
[19] = system: Sonic hedgehog protein (Shh); assay: small-molecule binders of Shh protein, primary screen, biochemical, small-molecule microarray, 635/667 nm fluorescence (AID 1151); details: small-molecule microarray binding, 635 nm fluorescence; higher = more signal;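 further: Shh protein binding to compounds spotted on small-molecule microarray slides; score combines spot fluorescence intensity with signal-to-noise across triplicate slides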

Q: For `C=CCOC(=O)[C@@H]1[C@H]2C(=O)O[C@H](c3ccccc3)[C@H](c3ccccc3)N2[C@H](c2ccc(OCCOC(=O)[C@H]3C[C@H]4C(=O)N[C@@H](CC(C)C)C(=O)N4[C@H]3c3ccc(O)cc3)cc2)[C@@]12C(=O)Nc1ccc(I)cc12`, which composite z-score [1] is on record?
A: The composite z-score was 2.17.

Q: What about the composite z-score [2] of the same molecule?
A: The composite z-score was 1.19.

Q: And the composite z-score [3]?
A: The composite z-score was 0.538.

Q: What about the composite z-score [4] of the same molecule?
A: Its composite z-score is 0.623.

Q: What about the composite z-score [5] of the same molecule?
A: The composite z-score was 1.5.

Q: And the composite z-score [6]?
A: The composite z-score was 1.87.

Q: And the z-score [7]?
A: The z-score was -0.176.

Q: What about the composite z-score (Lefty1) of the same molecule?
A: Its composite z-score is 1.52.

Q: What about the composite z-score [8] of the same molecule?
A: Its composite z-score is 0.747.

Q: And the z-score [9]?
A: The z-score was -0.646 (inactive).

Q: What about the composite z-score [10] of the same molecule?
A: The composite z-score was 0.504.

Q: What about the z-score [11] of the same molecule?
A: The z-score was -0.141 (inactive).

Q: And the z-score [12]?
A: The z-score was 0.0488 (inactive).

Q: What about the z-score [13] of the same molecule?
A: Its z-score is 0.277 (inactive).

Q: And the z-score [14]?
A: Its z-score is -1.14 (inactive).

Q: What about the composite z-score [15] of the same molecule?
A: The composite z-score was 0.324.

Q: And the composite z-score [16]?
A: The composite z-score was -0.102.

Q: What about the composite z-score (Torsin-1A (Homo sapiens) [17]) of the same molecule?
A: Its composite z-score is 1.33.

Q: What about the composite z-score (Torsin-1A (Homo sapiens) [18]) of the same molecule?
A: The composite z-score was 1.33.

Q: What about the composite z-score [19] of the same molecule?
A: Its composite z-score is 1.97.

Q: What does the source list for `[N-]=[N+]=NCc1ccccc1C[C@@]1(C(=O)NCCN2CCOCC2)N=C(c2ccc(OCCCO)cc2)O[C@@H]1c1ccccc1N=[N+]=[N-]`?
A: composite z-score [1]: 1.4; composite z-score [2]: 1.19; composite z-score [3]: 1.05; composite z-score [4]: 0.957; composite z-score [5]: 0.423; composite z-score [6]: -0.498; z-score [7]: -0.183; composite z-score (Lefty1): -0.165; composite z-score [8]: 0.963; z-score [9]: -5.91 (inactive); composite z-score [10]: 0.512; z-score [11]: -5.21 (inactive); z-score [12]: -0.503 (inactive); z-score [13]: 0.69 (inactive); z-score [14]: -1.46 (inactive); composite z-score [15]: 0.408; composite z-score [16]: 0.0906; composite z-score (Torsin-1A (Homo sapiens) [17]): 0.5; composite z-score (Torsin-1A (Homo sapiens) [18]): 1.73; composite z-score [19]: -0.492

Q: Which results are given for `CCOC(=O)[C@H]1C/C=C/C[C@H](C(=O)OCC)C(=O)O[C@H]2[C@@H](OC)O[C@H](CO)[C@@H](OC(=O)CCc3ccccc3)[C@@H]2OC1=O`?
A: composite z-score [1]: 0.522; composite z-score [2]: -0.267; composite z-score [3]: -0.542; composite z-score [4]: 0.0772; composite z-score [5]: -0.502; composite z-score [6]: -0.924; z-score [7]: 3.06; composite z-score (Lefty1): -0.172; composite z-score [8]: -0.185; z-score [9]: 0.418 (inactive); composite z-score [10]: -0.581; z-score [11]: -1.31 (inactive); z-score [12]: -1.28 (inactive); z-score [13]: -0.475 (inactive); z-score [14]: -0.0955 (inactive); composite z-score [15]: -0.345; composite z-score [16]: 0.788; composite z-score (Torsin-1A (Homo sapiens) [17]): -0.407; composite z-score (Torsin-1A (Homo sapiens) [18]): -0.532; composite z-score [19]: -0.0617

Q: For `COC(=O)[C@@]1(Cc2ccccc2)[C@H]2c3cc(C(=O)N4CCCC4)n(C[C@H](O)CO)c3C[C@H]2CN1C(=O)c1ccccc1`, which composite z-score [1] is on record?
A: Its composite z-score is 1.39.

Q: What about the composite z-score [2] of the same molecule?
A: The composite z-score was 0.926.

Q: What about the composite z-score [3] of the same molecule?
A: Its composite z-score is 1.62.

Q: And the composite z-score [4]?
A: The composite z-score was -0.455.

Q: And the composite z-score [5]?
A: Its composite z-score is -0.326.

Q: What about the composite z-score [6] of the same molecule?
A: Its composite z-score is -0.978.

Q: What about the z-score [7] of the same molecule?
A: Its z-score is 0.577.

Q: What about the composite z-score (Lefty1) of the same molecule?
A: Its composite z-score is -0.554.

Q: What about the composite z-score [8] of the same molecule?
A: The composite z-score was 1.18.

Q: And the z-score [9]?
A: Its z-score is 1.22 (inactive).

Q: And the composite z-score [10]?
A: The composite z-score was -0.303.

Q: What about the z-score [11] of the same molecule?
A: Its z-score is 0.0728 (inactive).

Q: And the z-score [12]?
A: The z-score was -0.367 (inactive).

Q: What about the z-score [13] of the same molecule?
A: Its z-score is 0.39 (inactive).

Q: And the z-score [14]?
A: Its z-score is 0.881 (inactive).

Q: And the composite z-score [15]?
A: Its composite z-score is 1.29.

Q: What about the composite z-score [16] of the same molecule?
A: The composite z-score was 0.163.

Q: And the composite z-score (Torsin-1A (Homo sapiens) [17])?
A: The composite z-score was 0.677.

Q: And the composite z-score (Torsin-1A (Homo sapiens) [18])?
A: The composite z-score was 1.4.

Q: And the composite z-score [19]?
A: Its composite z-score is 0.139.
